This is an account of results in PubChem BioAssay (NCI).

Common to all, as to experiment: NCI-60 one-dose screen, 48 h (100 = growth as untreated, 0 = no growth, -100 = all killed)
The test system of one test is HCT-15 colon. Particulars: 10 µM unless noted.
The subject of a further test is HT29 colon. Particulars: 10 µM unless noted.
The test system of another test is SNB-75 CNS. Particulars: 10 µM unless noted.
The subject of another test is SNB-19 CNS. Conditions: 10 µM unless noted.
The test system of another test is U251 CNS. Conditions: 10 µM unless noted.
For the next test, the system named is PC-3 prostate. Particulars: 10 µM unless noted.
The subject of the next test is SK-MEL-5 melanoma. Particulars: 10 µM unless noted.
The next test concerns UACC-62 melanoma. Conditions: 10 µM unless noted.
A further test relates to LOX IMVI melanoma. Particulars: 10 µM unless noted.
The next test has as its system SK-MEL-28 melanoma. Conditions: 10 µM unless noted.
A further test relates to SK-MEL-2 melanoma. Conditions: 10 µM unless noted.
The next test relates to EKVX NSCLC. Conditions: 10 µM.
Another test concerns SN12C renal. Particulars: 10 µM unless noted.
In the next test the test system is UO-31 renal. Particulars: 10 µM unless noted.
In a further test the test system is TK-10 renal. Particulars: 10 µM unless noted.
In a further test the test system is ACHN renal. Conditions: 10 µM unless noted.
The test system of a further test is CCRF-CEM leukemia. Particulars: 10 µM.
Another test relates to MOLT-4 leukemia. Conditions: 10 µM unless noted.
The subject of the next test is CAKI-1 renal. Particulars: 10 µM unless noted.
The subject of another test is A498 renal. Particulars: 10 µM unless noted.

The panel holds about 83,000 compounds, 20% with a hit somewhere; the sample as a whole holds those more often.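 Testing used 96-well plates and a 48-hour single-concentration exposure. Example: -40 means 40% of the starting cells died.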 Unmarked numbers belong to inactive results. Activity calls are given as the source filed them. The calls were made as follows: active = growth percent below 10; inactive = the rest.

`N/C(=N\O)c1ccncc1`: the growth with HCT-15 colon was 100%; in the test on HT29 colon, 101%; with SNB-75 CNS, 86.7%; in the test with SNB-19 CNS, 104%; with U251 CNS it was 106%; in the test with PC-3 prostate, 102%. In addition, the growth is 113% in the test with SK-MEL-5 melanoma; 98.1% in the test on UACC-62 melanoma; 96.2% in the test on LOX IMVI melanoma; 109% in the test on SK-MEL-28 melanoma; 100% in the test with SK-MEL-2 melanoma; 98.9% with EKVX NSCLC. The growth in the test with SN12C renal is 106%; in the test with UO-31 renal, 88%; in the test with TK-10 renal, 95.8%; with ACHN renal, 103%; in the test on CCRF-CEM leukemia it was 106%; in the test with MOLT-4 leukemia it was 114%.
For `CC(=O)CCS(=O)c1ccccc1` (configuration not stated), the growth in the test with HCT-15 colon was 110%; with HT29 colon it was 97.8%; with SNB-75 CNS, 96%; in the test on SNB-19 CNS it was 98.2%; in the test with U251 CNS it was 97.2%; in the test with PC-3 prostate, 94.6%. Further, the growth in the test on SK-MEL-5 melanoma was 102%; in the test on UACC-62 melanoma, 99.6%; in the test on LOX IMVI melanoma it was 97.1%; with SK-MEL-28 melanoma, 109%; in the test with SK-MEL-2 melanoma, 97.1%; in the test with EKVX NSCLC it was 106%. For the same compound, the growth in the test on SN12C renal is 98.6%; in the test with UO-31 renal, 85.8%; in the test with TK-10 renal it was 89%; in the test with ACHN renal, 112%; in the test on CCRF-CEM leukemia it was 101%; with MOLT-4 leukemia, 98.3%.
Consider `C#CCCCCCCC[C@@H]1OC(=O)[C@H]([C@@H](C)CC)NC(=O)[C@@H]([C@@H](C)CC)NC(=O)CC(=O)[C@@H]1C`, for which the growth in the test with HCT-15 colon is 97.3%; with HT29 colon it was 122%; with SNB-75 CNS, 80.9%; with SNB-19 CNS, 97.6%; with U251 CNS it was 105%; in the test on PC-3 prostate, 90.8%. Besides, the growth in the test on SK-MEL-5 melanoma was 102%; in the test with UACC-62 melanoma it was 83%; in the test on LOX IMVI melanoma, 92%; with SK-MEL-28 melanoma it was 109%; in the test on SK-MEL-2 melanoma it was 107%; with EKVX NSCLC, 93.4%. In addition, the growth with SN12C renal is 94.9%; with TK-10 renal, 141%; in the test on ACHN renal, 86.8%; with CAKI-1 renal it was 69.8%; in the test on A498 renal it was 86.6%; in the test on CCRF-CEM leukemia, 93%. In addition, the growth in the test on MOLT-4 leukemia is 87.2%.
In the case of `CCCCCCCCCCN1CC2CCCCC2C1` (configuration not stated), the growth with HCT-15 colon is 35%; with HT29 colon, 19.8%; in the test on SNB-75 CNS, 66.3%; in the test on SNB-19 CNS it was 79.7%; in the test on U251 CNS, 53.4%; with PC-3 prostate, 48.4%. Also, the growth is 49% in the test with SK-MEL-5 melanoma; 89.4% in the test with UACC-62 melanoma; 47.1% in the test with LOX IMVI melanoma; 90.6% in the test with SK-MEL-28 melanoma; 95.2% in the test with SK-MEL-2 melanoma; 63% in the test on EKVX NSCLC. For the same compound, the growth in the test on SN12C renal is 75.7%; in the test with UO-31 renal, 65.5%; with TK-10 renal, 81.4%; in the test on ACHN renal, 80.1%; in the test on CCRF-CEM leukemia it was 46.1%; in the test on MOLT-4 leukemia it was 50.2%.
`COc1cc(/C=C/C(=O)/C=C(/C=C/c2ccc(OC(C)=O)c(OC)c2)OB(F)F)ccc1OC(C)=O`: the growth is 15.4% in the test on HCT-15 colon; 61.4% in the test with HT29 colon; 53% with SNB-75 CNS; 69.4% in the test on SNB-19 CNS; 33.3% with U251 CNS; 63% with PC-3 prostate. The growth with SK-MEL-5 melanoma was 69.6%; in the test on UACC-62 melanoma, 49.6%; with LOX IMVI melanoma, 20%; in the test on SK-MEL-28 melanoma it was 66.8%; in the test on SK-MEL-2 melanoma, 86.9%; in the test on EKVX NSCLC it was 76.1%. Also, the growth with SN12C renal is 42.3%; in the test on UO-31 renal it was 47%; with TK-10 renal, 80.7%; with ACHN renal, 26.5%; in the test on CCRF-CEM leukemia, 1.09% (active); in the test with MOLT-4 leukemia, 3.59% (active).
Take `Cc1ccc(NCc2cn(-c3ccc(C(=O)O)cc3)nc2-c2ccc(C(=O)O)cc2)cc1`: the growth with HCT-15 colon was 110%; in the test with HT29 colon, 97.4%; in the test on SNB-75 CNS, 96.7%; in the test with SNB-19 CNS, 104%; in the test on U251 CNS, 97.1%; in the test with PC-3 prostate, 106%. In addition, the growth with SK-MEL-5 melanoma was 108%; with UACC-62 melanoma, 103%; in the test with LOX IMVI melanoma it was 94.6%; in the test on SK-MEL-28 melanoma it was 112%; with SK-MEL-2 melanoma, 94.3%; in the test with EKVX NSCLC, 106%. Further, the growth in the test on SN12C renal is 108%; in the test with UO-31 renal, 90.6%; in the test with TK-10 renal, 99%; with ACHN renal, 108%; in the test on MOLT-4 leukemia, 105%.
On to `N=C(N)N=Nc1ccc(NN=C(N)N)cc1`, for which the growth in the test on HCT-15 colon was 102%; with HT29 colon it was 91.1%; in the test with SNB-75 CNS, 76.4%; in the test with SNB-19 CNS it was 94.2%; in the test with U251 CNS it was 91.8%; with PC-3 prostate, 45.9%. In addition, the growth in the test with SK-MEL-5 melanoma is 94%; in the test with UACC-62 melanoma, 90.8%; with LOX IMVI melanoma, 96.4%; in the test on SK-MEL-28 melanoma it was 103%; in the test with SK-MEL-2 melanoma, 105%; with EKVX NSCLC it was 36.3%. Further, the growth in the test with SN12C renal is 89%; in the test with UO-31 renal, 53.6%; in the test on TK-10 renal, 103%; in the test with ACHN renal it was 88.2%; in the test on CCRF-CEM leukemia it was 96.3%; in the test with MOLT-4 leukemia, 105%.
Take `Cc1nnc(/N=C2\NC(=O)/C(=C/C=C/c3ccccc3)S2)s1`: the growth in the test on HCT-15 colon was 37%; in the test with HT29 colon, 92.8%; in the test on SNB-75 CNS it was 66.5%; in the test on SNB-19 CNS, 53.7%; in the test with U251 CNS it was 49.5%; with PC-3 prostate it was 39.2%. The growth in the test on SK-MEL-5 melanoma is 44.2%; with UACC-62 melanoma it was 46.1%; with LOX IMVI melanoma, 44.3%; in the test with SK-MEL-28 melanoma, 59.8%; in the test on SK-MEL-2 melanoma it was 57.7%; in the test on EKVX NSCLC, 67.1%. The growth in the test with SN12C renal was 66.2%; in the test with UO-31 renal, 55.2%; in the test on TK-10 renal, 70.3%; with ACHN renal it was 50.8%; in the test on A498 renal it was 65.3%; in the test on MOLT-4 leukemia it was 43.7%.
As for `O=C(O)c1ccc(-c2nn(-c3ccc(C(=O)O)cc3)cc2CNc2ccc(Br)cc2)cc1`, the growth in the test on HCT-15 colon was 100%; in the test on HT29 colon, 99%; in the test on SNB-75 CNS, 97.6%; with SNB-19 CNS, 105%; with U251 CNS it was 106%; in the test with PC-3 prostate, 101%. For the same compound, the growth in the test on SK-MEL-5 melanoma is 103%; with UACC-62 melanoma it was 97.6%; in the test on LOX IMVI melanoma, 102%; in the test with SK-MEL-28 melanoma it was 103%; in the test on SK-MEL-2 melanoma, 94.4%; with EKVX NSCLC it was 101%. In addition, the growth in the test with SN12C renal was 111%; in the test on UO-31 renal it was 87.7%; in the test with TK-10 renal it was 98.4%; with ACHN renal it was 102%; in the test on CCRF-CEM leukemia, 101%; in the test on MOLT-4 leukemia, 118%.
